# Compound activity from PubChem BioAssay.
# Pf growth 96h: Primary qHTS for delayed death inhibitors of the malarial parasite plastid, 96 hour incubation; P. falciparum luciferase reporter growth, 96 h; Potency, µM (doses to about 28.7 µM), inactives show top-dose activity change, negative = inhibition, hits mostly inhibitors; 320,000 tested, 6.9% active; active = well fitted inhibition curve with a large enough effect; inconclusive = small, poorly fitted or top-dose-only effect, or another doubt; inactive = no such curve, though single readings can be large or run the other way; note: potency is the fitted concentration of half-maximal effect; % is set by controls: 0 for no effect and ±100 for the full control effect
#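 Two parasite generations (96 h, 37 C, 5% CO2) of compound exposure in infected erythrocytes (0.05% parasitemia, 2% hematocrit). Luciferase-reporter P. falciparum; decreased luminescence indicates inhibited growth, aimed at apicoplast-acting delayed death.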
# Pf growth 48h: Primary qHTS for delayed death inhibitors of the malarial parasite plastid, 48 hour incubation; P. falciparum luciferase growth in erythrocytes, 48 h; Potency, µM (series often up to 28.7 µM), for inactives: at the top dose activity change, negative = inhibition, usual class: inhibitors; 310,000 tested, 5.9% active; active = well fitted inhibition curve with a large enough effect; inconclusive = small, poorly fitted or top-dose-only effect, or another doubt; inactive = no such curve, though single readings can be large or run the other way; note: potency is the fitted concentration of half-maximal effect; % is set by controls: 0 for no effect and ±100 for the full control effect
#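 Cell-based growth assay: transgenic P. falciparum expressing firefly luciferase, cultured in red cells within RPMI 1640 containing 0.5% w/v Albumax, 24 mM bicarbonate and gentamycin. A drop in luciferase activity indicates inhibition.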
# Shiga inhibitor: A qHTS for Small Molecule Inhibitors of Shiga Toxin; Vero cells, Shiga toxin protein synthesis inhibition reporter; inhibition, % at 38.7 µM; 290,000 tested, 9.2% active; AID 2315, 2010; in the data active = inhibition mostly above about 28%, no sharp cut-off; inactive = mostly below about 43%; note: 0% is about no effect
# SARS PLP yeast: qHTS of Yeast-based Assay for SARS-CoV PLP. S. cerevisiae expressing SARS-CoV PLpro, growth rescue. Potency, µM (top dose mostly 32.9 µM), for inactives: at the highest dose activity, positive = growth rescue, usual class: activators. 330,000 tested, 0.19% active. AID 485353, 2010; note: potency is the fitted concentration of half-maximal effect; 0% is about no effect; nearly all actives have a fitted effect of over 55% in size
# NS1 function inh: qHTS Assay for Inhibitors of Influenza NS1 Protein Function; Potency, µM (titrated, usually from 46.1 µM), inactives show top-dose activity, positive = more growth; 270,000 tested, 0.4% active; AID 2326, 2010; note: potency is the fitted concentration of half-maximal effect; actives are rising curves; nearly all actives have a fitted effect of over 50% in size
#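 In this qHTS, NS1 from influenza A is expressed in budding yeast, where it slows growth. Cells are switched from glucose to 2% galactose medium (pH 6.0, -URA), treated with compound, and growth recovery is read at OD600.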
# Cycloheximide cs: Cycloheximide Counterscreen for Small Molecule Inhibitors of Shiga Toxin; cell reporter, cycloheximide protein synthesis inhibition counterscreen; max response, %; 300,000 tested, 12% active; AID 2314, 2010; in the data active = max response mostly above about 13%, no sharp cut-off; inactive = mostly below about 14%; note: read at 38.3 µM for the half of the compounds with a filed dose; 0% is about no effect
# * marks the source's active call; other numbers are inactive results; u = inconclusive; x = no result shown. Hits are enriched below; roughly 21% of the tested compounds scored in any of these assays. Unless noted, calls come from the whole dose curve.
SMILES,Pf growth 96h,Pf growth 48h,Shiga inhibitor,SARS PLP yeast,NS1 function inh,Cycloheximide cs
COc1ccc(-c2nc3ccccc3o2)cc1OC,56%,88%,36*,-14%,-50%,36*
CC(C)(c1ccccc1)c1ccc(OCC(O)CNC2CCN(Cc3ccccc3)CC2)cc1 (stereo unspecified),2.1µM*,3.3µM*,-28,-12%,x,-6
COc1ccc(-c2cn3c(n2)CCC3)cc1,-5%,78%,54*,-5%,0%,38*
COc1ccc(O)c(/C=C(\C#N)C(=O)Nc2ccccn2)c1,40%,31%,53*,1%,-5%,26*
O=C(NCCCO)C(=O)NCCc1ccc(Cl)cc1,u,-1%,-7,-2%,24%,-4
CC1(CCc2ccccc2)NC(=O)N(CC(=O)N2CC(=O)Nc3ccccc32)C1=O (stereo unspecified),-16%,u,14,0%,-2%,7
COCCn1c(C(F)(F)F)ccc(NC(=O)c2ccccc2)c1=O,140%,125%,51*,-2%,-5%,48*
Cc1ccc(NC(=O)C(=O)Nc2ccccn2)cc1,-11%,64%,69*,-15%,10%,38*
Cn1c(-c2ccc([N+](=O)[O-])cc2)nc2ccccc21,26%,36%,16,-1%,-1%,8
CC1(C)Cc2noc(N)c2C(C)(C)N1O,5%,-16%,4,-6%,-2%,-1
Cc1cccnc1NC(=O)c1ccccc1-c1ccccc1C(=O)Nc1ncccc1C,37%,10%,20,2%,13%,12
N#Cc1cc([N+](=O)[O-])ccc1NCCN1CCOCC1,9%,2%,-10,1%,12%,1
CC(CSC(=O)c1ccccc1)C(=O)N1C[C@@H](Sc2ccccc2)C[C@H]1C(=O)O (stereo partly specified),0%,-2%,x,x,x,x
CCCCn1c(-c2ccccc2)cnc1SCC(=O)NCCc1ccc(OC)c(OC)c1,1%,3%,132*,-3%,-28%,21*
COC(=O)CNC(=O)c1cn(CC(C)C)c(=O)c2cc(OC)c(OC)cc12,179%,0%,-4,-2%,7%,-3
CC1C/C(=N\NC(=S)NC(C)C)CC(C)(C)C1 (stereo unspecified),2.9µM*,x,-4,29%,-4%,-4
COc1ccc(CCC(=O)NC2CCCCC2)cc1,15µM*,-16%,-15,x,-3%,10
O=C(CSc1ncn[nH]1)c1ccc(OC(F)F)cc1,14%,11%,21,0%,-2%,14*
O=C(N/N=C/C=C\c1ccco1)c1ccccn1,47%,45%,40,-1%,3%,24*
Cc1cn(CC[C@H](N)C(=O)O)c(=O)[nH]c1=O,x,x,x,x,0%,x
CCc1cccc(CC)c1NC(=O)COC(=O)c1ccc(F)c(S(=O)(=O)N(CC)CC)c1,0%,-18%,8,-19%,2%,0
Cc1cccc(NC(=S)N2CCN(C(=O)c3ccco3)CC2)c1,u,5%,-26,1%,11%,2
Cc1ccc(-c2nc3cc(C)ccc3o2)cc1,224%,0%,118*,-2%,-12%,33*
COc1ccc(Nc2nnc(SCC(=O)N3CC(=O)Nc4ccccc43)s2)cc1,2.3µM*,u,2,0%,-13%,-1
CC(C)(C)c1ccc(C(=O)N2CCN(c3nc4ccccc4o3)CC2)cc1,11%,x,-2,2%,11%,-2
SMILES,Pf growth 96h,Pf growth 48h,Shiga inhibitor,SARS PLP yeast,NS1 function inh,Cycloheximide cs
O=C(CCc1ccccc1)NC(=S)NCc1ccco1,-15%,-12%,32,0%,-1%,21
O=C(N/N=C/c1cccc(O)c1)C(=O)N1CCCCCC1,u,7%,4,-5%,-7%,8
COC(=O)CSc1nc2sc3c(c2c(=O)n1-c1ccccc1)CCN(C)C3,x,u,7,5%,8%,-5
Oc1ccc(Nc2nc(N3CCCC3)c3ccccc3n2)cc1,7%,0.47µM*,42,-7%,-9%,-1
O=C(N/N=C/c1c[nH]c2ccccc12)c1ccn(Cc2ccc(Cl)cc2)n1,u,-13%,-2,1%,-5%,-2
CCOc1ccc(OCCN2C(=O)c3ccccc3C2=O)cc1,13µM*,u,-19,-2%,-10%,-4
Cc1ccccc1OCC(O)CN1CCN(CC(O)COc2ccccc2C)C(C)C1 (stereo unspecified),u,9.3µM*,-2,3%,6%,-3
CCCCn1c(=O)c(CCC(=O)OCC(=O)NC(=O)NCCOC)nc2ccccc21,10%,-6%,-6,-3%,x,7
Cc1ccc2nc(C)c3c(c2c1)SCC3,17%,5%,3,-3%,-31%,1
COc1ccc(Cc2nnc(NC(=O)c3ccccc3C)s2)cc1,2.1µM*,34%,5,-2%,-7%,10
COc1ccnc(NCc2ccc(Cl)cc2)c1C#N,42%,36%,56*,8%,-1%,27*
COc1cc(/C=N/Nc2ccc3ccccc3c2)ccc1OC(=O)c1ccco1,u,u,41*,-26%,2%,29*
O=C(Nc1ccccc1)c1cc(-n2cnnc2)ccc1Cl,43%,-11%,-14,10µM*,11%,-1
O=C(Nc1nc2ccccc2[nH]1)c1ccc(Cl)c([N+](=O)[O-])c1,86%,110%,116*,0%,x,37*
Nn1cc(-c2ccccc2)nc1SCC(=O)NCCN1C(=O)CSC1=O,23%,24%,34,-3%,-3%,10
COc1cccc(C(c2c(N)[nH]c(=S)[nH]c2=O)c2c(N)[nH]c(=S)[nH]c2=O)c1,u,u,-7,6%,u,-1
C/C(=N/NC(=O)CNC(=O)c1ccc2c(c1)OCO2)c1ccc2c(c1)CCCC2,3.3µM*,1%,-11,1%,x,7
Nc1ccc(NC(=O)c2cccs2)cc1,-8%,32%,23,-1%,2%,21*
CCN1CCN(Cc2ccc(NC(=O)c3ccc(C)c(NC(=O)c4c[nH]c5cc(C(F)(F)F)ccc5c4=O)c3)cc2C(F)(F)F)CC1,0.52µM*,0.59µM*,-4,-6%,u,-5
COc1cccc(-c2c(-c3cc(OC)cc(OC)c3)n(C)c3ccc(-c4ccc5cc[nH]c5c4)cc23)c1,x,x,x,0%,x,x
CN(C)c1nc(C#N)nc(N(C)C)n1,46%,-1%,-17,1%,x,-4
O=C(Nc1nnc(-c2ccccc2)o1)C1CCCCC1,u,-22%,12,5%,-1%,-3
O=C(O)C1Cc2ccccc2CN1C(=O)CSc1nnc2ccccn12 (stereo unspecified),18%,23%,7,3%,x,6
COc1ccc(-c2oc3ccc(-c4cc(OC)c(OC)c(OC)c4)cc3c2C#Cc2ccsc2)cc1,7.4µM*,-41%,-6,-5%,7%,-2
COc1cc(OC)c(-c2cc(C(=O)O)ccc2OC)c(OC)c1,-9%,1%,-9,23%,28%,-5
